Source: PubChem BioAssay (National Center for Advancing Translational Sciences (NCATS))
NPC1 promoter act: activators of NPC1 promoter. Huh7 NPC1 promoter luciferase reporter, 24 h. Potency, µM (top dose mostly 9.22 µM), inactives show at the highest dose activation, most hits filed as activators. 320,000 compounds, 2.4% hits. AID 485313; note: % of control where 0% means no effect; nearly all actives have a fitted effect of over 60% in size
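In 1536-well qHTS, Huh7 cells harboring an NPC1 promoter–luciferase construct received compound for 24 h; activation was quantified by luminescence following luciferase reagent addition.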
SMN2 splice enh: enhancers of SMN2 splice variant expression; AID 1458; 210,000 compounds, 2.8% hits; Potency, µM (series often up to 46.1 µM), without a hit: at the highest dose activity change, positive = activation, usual class: activators; HEK293 SMN2-luciferase splicing reporter, luminescence, 30-36 h; note: % of control where 0% means no effect; nearly all actives have a fitted effect of over 55% in size
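qHTS luciferase splicing reporter: luminescence rises when SMN2 exon 7 is included in transfected HEK293 cells. Compound exposure lasted 30-36 h at 37C, with 4.5 mM final sodium butyrate as control, followed by a ONE-Glo read.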
FLuc counter: inhibits or activates purified firefly luciferase, miR-21 counter-screen; P08659; purified FLuc, Km substrates, luminescence inhibition; Potency, µM (highest dose often 57.5 µM), for inactives: at the highest dose activity change, negative = inhibition, hits mostly inhibitors; 360,000 compounds, 6.9% hits;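 note: plate controls were vehicle for no effect and reference inhibitor for full effect; nearly all actives have a fitted effect of over 55% in size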
Target sequence (P08659 whole entry, looked up): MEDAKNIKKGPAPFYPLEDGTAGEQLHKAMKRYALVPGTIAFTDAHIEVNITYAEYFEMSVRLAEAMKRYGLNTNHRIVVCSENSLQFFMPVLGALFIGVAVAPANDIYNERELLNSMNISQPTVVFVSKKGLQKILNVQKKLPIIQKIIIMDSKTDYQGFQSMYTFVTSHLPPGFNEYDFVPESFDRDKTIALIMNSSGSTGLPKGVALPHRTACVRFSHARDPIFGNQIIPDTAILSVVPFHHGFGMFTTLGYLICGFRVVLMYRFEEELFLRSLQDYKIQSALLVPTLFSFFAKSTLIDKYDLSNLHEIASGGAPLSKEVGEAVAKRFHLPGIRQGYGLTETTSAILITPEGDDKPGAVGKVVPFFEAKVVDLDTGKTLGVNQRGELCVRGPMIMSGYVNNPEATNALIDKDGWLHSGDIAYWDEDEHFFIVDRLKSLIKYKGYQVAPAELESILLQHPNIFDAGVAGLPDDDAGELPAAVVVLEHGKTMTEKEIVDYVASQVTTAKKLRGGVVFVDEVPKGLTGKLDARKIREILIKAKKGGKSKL
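Biochemical qHTS of compounds, final roughly 60 µM downward over six points, against 10 nM purified firefly luciferase using Km concentrations of substrates (10 uM D-luciferin, 10 uM ATP) in Tris acetate pH 7.5 buffer; luminescence output.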
ELG1 DNA repair: blocks ELG1-dependent DNA repair in HEK293T cells | HEK293T ELG1-luciferase reporter, luminescence, 16 h; DNA damage induced by 5-fluorouridine | Potency, µM (highest dose often 46.1 µM), inactives show at the top dose activity change, negative = inhibition, usual class: inhibitors | 330,000 compounds, 2.3% hits; note: % is set by controls: 0 for no effect and ±100 for the full control effect; nearly all actives have a fitted effect of over 55% in size
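In this reporter screen, reduction of luminescence relative to DMSO vehicle indicated activity. Compounds and 5-fluorouridine were added together to 2,000 cells per well, incubated for 16 hr at 37 °C, then developed with ONE-Glo.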
Rab9 promoter act: activators of Rab9 promoter. Huh7 Rab9 promoter-luciferase reporter, luminescence, 24 h. Potency, µM (highest dose often 9.22 µM), for inactives: top-dose activation, negative = inhibition, actives largely listed as activators. 320,000 compounds, 2.8% hits. AID 485297; note: % of control where 0% means no effect; nearly all actives have a fitted effect of over 60% in size
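Luminescence from Amplite-detected luciferase (10 minutes, ambient) reports Rab9 promoter activation. Before that, stable Rab9-luciferase Huh7 cells (1500/well, reduced-serum OP-MEM I plus 10% FBS) were exposed to compound for 24 hours at 37C.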
ELG1 genotox: inducers of genotoxicity in HEK293T ELG1-luciferase cells; HEK293T ELG1-luciferase reporter, luminescence, 16 h; Potency, µM (titrated, usually from 46 µM), for the others: at the highest dose activity change, positive = activation, actives largely listed as activators; 330,000 compounds, 1.3% hits; AID 504466; note: % of control where 0% means no effect; nearly all actives have a fitted effect of over 60% in size
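After overnight (16 hr) compound treatment at 37 °C, ELG1-luciferase HEK293T cells were lysed with ONE-Glo; luminescence quantified 30 min later at room temperature.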
Active calls of the source: *; ? = inconclusive; . = no result given; [ ] = remark or other dose. Shown are actives, neighbours in structure and some others; about 9.4% of the full set was active somewhere. Calls come from the whole dose curve; as a rule, active = well fitted curve in the direction sought with a large enough effect; inconclusive = small, poorly fitted or top-dose-only effect, or another doubt; inactive = no such curve, though single readings can be large; an effect the other way counts as inactive or inconclusive. Potency is the fitted concentration of half-maximal effect.

SMILES	NPC1 promoter act	SMN2 splice enh	FLuc counter	ELG1 DNA repair	Rab9 promoter act	ELG1 genotox
Nc1ccccc1C(=O)OCC(=O)c1ccc2c(c1)OCCO2	2.8µM*	-22%	0.076µM*	?	3.2µM*	?
CN(C)C(=O)Oc1ccc2ccccc2c1Cl	14%	-24%	?	?	15%	?
Cc1ccc2nc(N3CCN(C)CC3)[nH]c2c1	?	104%	27µM*	?	?	16µM*
Cc1ccc2nc(NC(=O)c3cccn(Cc4ccc(Cl)cc4)c3=O)sc2c1	.	.	0%	.	.	.
CCN(CCO)c1ccc(N=Cc2c(O)n(C)c(=S)[nH]c2=O)cc1	?	.	1.7µM*	?	?	13%
CN(C(=O)Oc1ccc(C(=O)c2ccc(Cl)cc2)cc1)c1ccccc1	-2%	-26%	-2%	-10%	-10%	-5%
CCOc1ccc2nc(NC(=O)c3cccn(Cc4ccccc4)c3=O)sc2c1	.	.	6µM*	.	.	.
O=C(c1ccco1)c1cn(Cc2ccc(Cl)cc2)c2ccccc12	2%	4%	?	-24%	-1%	5%
COc1ccc(-n2c(/C=C/c3ccc(O)c(O)c3)nc3ccccc3c2=O)cc1	-7%	.	?	18µM*	0%	-16%
COc1ccc(-n2nc(C(=O)NCC(=O)N3CCC4(CC3)OCCO4)c3ccccc3c2=O)cc1OC	20%	.	3µM*	?	?	10%
C=C(C)c1ccccc1	-4%	-10%	0%	12%	-5%	-2%
Cc1ccc(Cn2cccc(C(=O)Nc3ccc4c(c3)OCCO4)c2=O)cc1	.	.	8.5µM*	.	.	.
Cc1ccc(-n2c(C)cc(/C=C3/C(=O)NC(=O)N(Cc4ccco4)C3=O)c2C)cc1	0%	-19%	19µM*	16%	-1%	1%
Cc1c(C(=O)N2CCC3(CC2)OCCO3)sc2ncnc(N3CCN(c4ccccn4)CC3)c12	0%	-38%	-2%	3.7µM*	-2%	-28%
O=C(O)[C@H]1[O][Sb][O][C@@H](C(=O)O)C1O (some centres not stated)	.	-5%[9.22 µM]	.	.	.	.
O=C(Nc1ccon1)c1cccn(Cc2ccccc2)c1=O	.	.	-2%	.	.	.
Cc1ccc2nc3c(cc2c1)CC1(C(=O)N(C)C(=O)N(C)C1=O)C1COCCN31 (configuration not stated)	20%	.	15µM*	?	23%	?
CCc1ccc(N2C(=O)NC(=O)C(CCc3ccncc3)(CCc3ccncc3)C2=O)cc1	-5%	5%	-2%	?	-3%	0%
[CH3][Hg][Cl]	.	-6%	.	.	.	.
O=C(Oc1ccc(Cl)cc1)N1CCOCC1	-2%	.	-12%	?	9%	-1%
COc1cc(/C=C/c2nc3ccccc3c(=O)n2-c2ccc(O)cc2)ccc1O	-8%	.	?	16µM*	-17%	5%
NC1=C(Br)C(=O)c2ccccc2C1=O	-37%	.	?	23µM*	-37%	-10%
CC(=O)Nc1ccccc1C(=O)OCC(=O)c1ccc2ccccc2c1	26%	.	12µM*	?	.	-11%
CN1C(=O)/C(=C/c2ccc(N3CCCCCC3)o2)C(=O)NC1=S	2.2µM*	11µM*	4.8µM*	?	1.4µM*	21µM*
CN(C)C(Cc1ccccc1)C(=O)c1c[nH]c2ccccc12 (configuration not stated)	-1%	.	24µM*	15%	1%	0%
C#CC1(O)CCC2C3CCC4=CC(=O)CCC4(C)C3CCC21C (configuration not stated)	.	-11%	.	.	.	.
CCSc1nnc(NC(=O)c2cccn(Cc3ccccc3Cl)c2=O)s1	.	.	-1%	.	.	.
O=C(O)CNC(=O)c1ccc([As](=O)(O)O)cc1	.	-12%[9.22 µM]	.	.	.	.
COc1cccc(-n2nc(C(=O)N3CCC4(CC3)OCCO4)c3ccccc3c2=O)c1	0%	12%	-1%	-19%	-3%	-6%
